Data as given in PubChem BioAssay (NCATS).
Results filed as inconclusive are left out. A call without a number means that no potency is given here. Calls of active or inactive are those of the source. Unless noted, calls follow the shape of the full dose curve.

How the values were obtained:
[1] = qHTS for Inhibitors of the Functional Ribonucleoprotein Complex (vRNP) of Lassa (LASV) Arenavirus: LASV Primary Screen - GLuc reporter signal (AID 1347082; calls by dose curve; tested in HEK293 reporter line; also: nearly all actives have a fitted effect of over 60% in size)
[2] = qHTS for Inhibitors of the Functional Ribonucleoprotein Complex (vRNP) of Lassa (LASV) Arenavirus: Viability assay - alamar blue signal for LASV Primary Screen (AID 1347083; calls by dose curve; tested in HEK293 reporter line; also: nearly all actives have a fitted effect of over 80% in size)
[3] = qHTS for Inhibitors of the Functional Ribonucleoprotein Complex (vRNP) of Lymphocytic Choriomeningitis Arenaviruses (LCMV): Viability assay - alamar blue signal for LCMV Primary Screen (AID 1347085; calls by dose curve; tested in HEK293 reporter line; also: nearly all actives have a fitted effect of over 80% in size)
[4] = target: Nucleoprotein (Lymphocytic choriomeningitis virus (strain Armstrong)) (UniProt P09992); experiment: qHTS for Inhibitors of the Functional Ribonucleoprotein Complex (vRNP) of Lymphocytic Choriomeningitis Arenaviruses (LCMV): LCMV Primary Screen - GLuc reporter signal (AID 1347086); also: nearly all actives have a fitted effect of over 70% in size
Sequence of Nucleoprotein (Lymphocytic choriomeningitis virus (strain Armstrong)) (P09992 whole entry, looked up): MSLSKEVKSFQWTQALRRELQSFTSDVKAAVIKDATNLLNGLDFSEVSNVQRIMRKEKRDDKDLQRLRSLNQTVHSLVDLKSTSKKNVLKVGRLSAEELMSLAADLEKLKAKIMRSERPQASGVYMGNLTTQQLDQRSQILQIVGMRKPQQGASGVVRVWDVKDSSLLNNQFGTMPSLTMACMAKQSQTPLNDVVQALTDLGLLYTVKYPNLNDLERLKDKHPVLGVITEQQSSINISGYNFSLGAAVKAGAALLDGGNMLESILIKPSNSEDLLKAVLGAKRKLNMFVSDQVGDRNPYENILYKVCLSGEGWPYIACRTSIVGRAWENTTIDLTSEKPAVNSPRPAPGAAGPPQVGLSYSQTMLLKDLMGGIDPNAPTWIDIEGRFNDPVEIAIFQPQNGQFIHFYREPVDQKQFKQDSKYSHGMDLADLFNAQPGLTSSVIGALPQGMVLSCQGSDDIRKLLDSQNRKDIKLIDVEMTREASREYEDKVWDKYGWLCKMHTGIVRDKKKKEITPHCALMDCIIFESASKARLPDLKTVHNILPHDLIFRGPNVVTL

[5] = Cytotoxicity counterscreen for inhibitors of SARS-CoV-2 cell entry (AID 1645845); also: nearly all actives have a fitted effect of over 50% in size
In short: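 ATP-content luminescence (ATPLite 1step, 15 min RT) read after 48 h compound exposure of Expi293F cells stably expressing human ACE2; normalized to cells-only wells and media-only wells.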

[6] = Primary qHTS to identify inhibitors of SARS-CoV-2 cell entry (AID 1645846); conditions: activity change, negative = inhibition: at 57.1 µM (top of the series) unless noted; also: nearly all actives have a fitted effect of over 45% in size
In short: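 Using luciferase-reporting pseudoviruses carrying Wuhan-Hu-1 spike, the screen tracks entry into stably ACE2-expressing cells over 48 hr. Activity is expressed relative to spike particles versus particles lacking any fusion protein.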
Potency is read from the fitted curve at half-maximal effect.

Row | SMILES | Potency [1] | Potency [2] | Potency [3] | Potency [4] | Potency [5] | Potency [6] | activity change, negative = inhibition [6] | activity change, negative = cytotoxicity [5]
1 | CCOC(=O)C1=C(O)C(=O)N(Cc2ccccc2)C1 | inactive | inactive | inactive | inactive | inactive | inactive | – | –
2 | C[C@H](O)[C@@H]1C(=O)N2C(C(=O)O)=C(S[C@@H]3CN[C@H](CNS(N)(=O)=O)C3)[C@@H](C)[C@@H]12 | inactive | inactive | inactive | inactive | inactive | inactive | – | –
3 | Cc1cn2cc(C(=O)N(C)CCO)cc(N[C@@H]3CCOc4cccc(C)c43)c2n1 | inactive | inactive | inactive | inactive | inactive | inactive | – | –
4 | CC1(COc2ccc3c(c2)ncn3-c2ccc3cccc(N4CCC(N)CC4)c3n2)COC1 | 0.0544 µM (active) | inactive | inactive | inactive | 28.2 µM (active) | 10 µM (active) | – | –
5 | Cc1ccc(S(=O)(=O)OCC(=O)Nc2ccc(C(=O)O)c(O)c2)cc1 | inactive | inactive | inactive | inactive | inactive | – | 2.59% | –
6 | CCOC(=O)C1=C(N)Oc2ccc(Br)cc2C1C(C#N)C(=O)OCC (centres undefined) | inactive | inactive | inactive | inactive | inactive | – | -18.1% | –
7 | O=C(O)CCCCC(CCSCc1ccccc1)SCc1ccccc1 (centres undefined) | inactive | inactive | inactive | inactive | inactive | – | -0.966% | –
8 | C=C(C)[C@@H]1CC[C@]2(C)CC[C@]3(C)[C@H](CC[C@@H]4[C@@]5(C)CC[C@H](O)C(C)(C)[C@H]5CC[C@]43C)[C@@H]12 | inactive | inactive | inactive | inactive | inactive | inactive | – | –
9 | C=C1c2cccc(O)c2C(O)=C2C(=O)[C@@]3(O)C(O)=C(C(N)=O)C(=O)[C@@H](N(C)C)[C@@H]3[C@@H](O)[C@H]12 | inactive | inactive | inactive | inactive | inactive | – | -17.4% | –
10 | CC(C)[C@H](O)C(=O)N[C@@H](C)C(=O)N[C@@H]1C(=O)N(C)CCc2ccccc21 | inactive | inactive | inactive | inactive | inactive | – | 4.11% | –
11 | COc1ccc2c(Oc3ccc(NC(=O)c4c(C)n(CC(C)(C)O)n(-c5ccccc5)c4=O)cc3F)ccnc2c1 | inactive | inactive | inactive | inactive | inactive | – | -8.07% | –
12 | O=c1ccn([C@@H]2O[C@H](CO)[C@H](O)[C@@H]2F)c(=O)[nH]1 | 4.85 µM (active) | 6.11 µM (active) | 4.32 µM (active) | 3.06 µM (active) | inactive | – | -22.4% | –
13 | CC(=O)SCC(Cc1ccccc1)C(=O)NCC(=O)OCc1ccccc1 (centres undefined) | 1.09 µM (active) | 0.432 µM (active) | 0.172 µM (active) | 0.273 µM (active) | inactive | – | -34.7% | –
14 | Cc1noc(-c2ccc(CSCCC(=O)O)cc2)c1NC(=O)OC(C)c1ccccc1Cl (centres undefined) | inactive | inactive | inactive | inactive | inactive | – | -12.6% | –
15 | Nc1[nH]nc2nnc(-c3c(-c4ccccc4)nn4ccccc34)cc12 | inactive | inactive | inactive | inactive | inactive | – | -11.3% | –
16 | COc1c(N2C[C@@H]3CCCN[C@H]3C2)c(F)cc2c(=O)c(C(=O)O)cn(C3CC3)c12 | inactive | inactive | inactive | inactive | inactive | – | 2.05% | –
17 | Cn1c(CNc2ccc(C(=N)N)cc2)nc2cc(C(=O)N(CCC(=O)O)c3ccccn3)ccc21 | inactive | inactive | inactive | inactive | – | – | -9.36% [at 0.702 µM] | -8.56% [at 0.702 µM] (inactive)
18 | CC(NCCc1ccc(O)cc1)C(O)c1ccc(O)cc1 (centres undefined) | inactive | inactive | inactive | inactive | inactive | – | -5.33% | –
19 | Nc1cccc(-c2cc3c(Oc4cccc(O)c4)ncnc3[nH]2)c1 | inactive | 34.3 µM (active) | 30.6 µM (active) | inactive | inactive | – | -8.51% | –
20 | O=S(=O)(O)CCSSCCS(=O)(=O)O | inactive | inactive | inactive | inactive | inactive | inactive | – | –
21 | Cc1ccc2c(c1)C(=O)[C@]1(O)CCN(c3ccccc3)C1=N2 | inactive | inactive | inactive | inactive | inactive | – | -18.4% | –
22 | OC[C@@H](O)[C@@H](O)[C@H](O)[C@@H](O)CO | inactive | inactive | inactive | inactive | inactive | inactive | – | –
23 | O=C(CN1C(=O)C2(CCCC2)NC[C@H]1c1cc(F)cc(F)c1)Nc1ccc2c(c1)C[C@@]1(C2)C(=O)Nc2ncccc21 | inactive | inactive | inactive | inactive | inactive | – | -13.1% | –
24 | CC(C)(O)CCc1ccc(OCc2cc(-c3cccc(OC(F)F)c3)c3ncccc3c2)cc1 | inactive | inactive | inactive | inactive | inactive | – | -16.6% | –
